# High-throughput results (PubChem)
# ULK1 inh – human ULK1 kinase inhibition, primary screen; O75385; AlphaScreen Atg13 phosphorylation by ULK1, luminescence; inhibition, % at 5.96 µM; hit rate 1.9% among 30,000; AID 1259251; in the data active = inhibition above about 43%;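 note: 0% = median of compound wells and 100% = no enzyme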
# ASK1 primary – human ASK1 kinase inhibition, primary screen. inhibition, % at 7.44 µM. hit rate 0.99% among 22,000. AlphaScreen MKK6 phosphorylation by ASK1, luminescence. AID 1159602. Q99683; in the data active = inhibition above about 35%;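 note: 0% = median of compound wells and 100% = no enzyme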
# Active calls of the source: *; . = no result given. Only some compounds are listed: those with a hit (about 2.5% of all), similar ones and a draw of the others.
SMILES,ULK1 inh,ASK1 primary
CO/N=C(\C(=O)O)c1csc(NC(=O)CCl)n1,16.6,.
COc1cc(Nc2nc(-c3ccccc3)ncc2C)cc(OC)c1OC,48.8*,15.7
CC(=O)c1cccc(-c2nc(NCc3cccnc3)c3[nH]cnc3n2)c1,54.3*,-1.4
CC(C)n1cnc2c(NCCc3ccc(O)cc3)nc(-c3ccc(N4CCOCC4)nc3)nc21,-21.0,9.7
Cc1cc(NCc2ccccc2)nc(Nc2cccc(N(C)C)c2)n1,9.1,23.3
Cc1ncn(-c2ccc(Nc3ncc4cccc(-c5cccc6c5ccn6C)c4n3)cc2)n1,-4.7,-4.7
Cc1cnc(-c2ccc(N3CCOCC3)nc2)nc1Nc1ccc(N2CCOCC2)cc1,52.1*,15.9
O=C(Nc1ccc(N2CCOCC2)cc1)c1cncc(-c2ccc(N3CCOCC3)nc2)c1,15.4,10.5
O=C(NCCO)C1CCN(c2ccc(Nc3ccc(C(F)(F)F)cc3)nn2)CC1,46.4*,-11.7
Cc1cnc(Nc2cccc(N(C)C)c2)nc1NCCCN1CCCC1=O,20.3,-7.9
O=C(NCCCN1CCCC1=O)c1cc(NCc2cccnc2)nc2ccccc12,6.9,-5.1
O=C1/C(=C\c2cccs2)N2CCC1CC2,10.2,.
NC(=O)c1ccccc1Nc1ccnc(Nc2ccc(N3CCOCC3)cc2F)c1,-8.2,5.0
FC(F)(F)c1ccc(Cn2cnc3c(NCc4cccc(C(F)(F)F)c4)nc(-c4ccc(N5CCOCC5)nc4)nc32)cc1,-1.7,27.7
Nc1cc(Nc2ccc3ncccc3c2)nc(N)n1,4.0,9.2
COc1cc(Nc2nc(-c3ccc(C(=O)NC4CC4)cc3)ncc2C)cc(OC)c1OC,35.2,21.1
Cc1ncn(-c2ccc(Nc3ncc4cccc(-c5cncc(C(=O)N6CCOCC6)c5)c4n3)cc2)n1,-0.3,13.7
CCCNc1nc(-c2cccs2)nc2c1ncn2C1CCCCC1,-4.5,-3.5
Cc1nc(Nc2ccccc2)cc(-c2cncc(-c3ccc(F)cc3)c2)n1,-1.5,.
COc1cc(Nc2nc(N3CCCC3CO)nc3nc[nH]c23)cc(OC)c1OC (stereo not drawn),7.7,-23.8
NC(=O)c1ccc(-c2nc(Nc3ccc(N4CCOCC4)cc3)c3ncn(Cc4ccc(C(F)(F)F)cc4)c3n2)cc1,-0.1,22.0
OCCNc1nc(Nc2ccc(-n3ccnc3)cc2)nc2nc[nH]c12,56.2*,-60.2
c1cc(N2CCOCC2)ccc1Nc1nc(NCCN2CCOCC2)nc2c1ncn2C1CCCCC1,54.7*,-34.8
FC(F)(F)c1ccc(Cn2cnc3c(Nc4ccccc4)nc(Nc4ccc(N5CCOCC5)cc4)nc32)cc1,-17.9,28.5
COc1ccc(Nc2ncc(Cl)c(Nc3ccccc3-c3ccn(C)n3)n2)cc1,12.5,22.3
SMILES,ULK1 inh,ASK1 primary
CC(C)n1cnc2c(Nc3ccc(N4CCOCC4)cc3)nc(-c3ccc(C(N)=O)cc3)nc21,62.6*,10.4
Cc1ncn(-c2ccc(Nc3ncc(Cl)c(-c4cnn(C)c4)n3)cc2)n1,66.1*,-78.0
CC(=O)Nc1ccc(Nc2nc(Nc3ccc(-n4ccnc4)cc3)nc3nc[nH]c23)cc1,52.1*,-12.7
c1cnc(Nc2nc(Nc3ccc4c(c3)OCO4)c3ncn(C4CCCCC4)c3n2)cn1,0.8,1.9
Cc1cncc2cccc(N3CCN(C(=O)C(N)c4ccc(F)cc4F)CC3)c12 (stereo not drawn),-0.9,-17.2
Cc1ncn(-c2ccc(Nc3ncc(C)c(Nc4ccccc4C(N)=O)n3)cc2)n1,72.3*,0.8
O=C1CCCN1CCCNc1nc(Nc2ccc(Oc3ccccc3)cc2)c2[nH]cnc2n1,-22.0,29.5
OCC(CO)c1ccccc1,6.2,.
CNC(=O)c1ccccc1Nc1cc(Nc2ccc(N3CCOCC3)cc2OC)ncc1Br,85.7*,-0.5
Cc1cc(NC(=O)Cc2ccc(F)cc2)n(-c2ncnc3c2cnn3-c2cccc(Cl)c2)n1,-8.7,.
COC(=O)c1ccc(/C=C/C(=O)c2ccc3c(c2)OCCO3)cc1,43.3*,.
c1ccc2[nH]ccc2c1,83.3*,.
Cc1ncn(-c2ccc(Nc3ncc4cccc(-c5nc6ccccc6s5)c4n3)cc2)n1,-4.8,28.2
C[n+]1c2cc(N)ccc2cc2ccc(N)cc21,70.5*,.
COc1ccc(-c2nccc(NCCc3ccc(O)cc3)n2)cn1,-9.1,-3.9
CC[C@@H]1/C=C(/C)C[C@H](C)C[C@H](OC)[C@H]2O[C@@](O)(C(=O)C(=O)N3CCCC[C@H]3C(=O)O[C@H](/C(C)=C/[C@@H]3CC[C@H](Cl)[C@H](OC)C3)[C@H](C)[C@@H](O)CC1=O)[C@H](C)C[C@@H]2OC,14.7,.
